Assay results reported in PubChem BioAssay (NCI).
About 83,000 compounds went through this panel and 20% of them were active in at least one assay; those are over-represented in the sample as a whole.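 Assay: single dose, 48 h. Readout: percent growth (0 = no net growth; negative = cell death). Active: <10.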 The source made the active and inactive calls.

What was measured:
Experiment in all cases: NCI-60 one-dose screen, 48 h (100 = growth as untreated, 0 = no growth, -100 = all killed)
Settings in all cases: 10 µM unless noted
SK-MEL-2 melanoma = test system: SK-MEL-2 melanoma
EKVX NSCLC = test system: EKVX NSCLC
SN12C renal = test system: SN12C renal
UO-31 renal = test system: UO-31 renal
TK-10 renal = test system: TK-10 renal
ACHN renal = test system: ACHN renal
CAKI-1 renal = test system: CAKI-1 renal
A498 renal = test system: A498 renal
CCRF-CEM leukemia = test system: CCRF-CEM leukemia
MOLT-4 leukemia = test system: MOLT-4 leukemia
SR leukemia = test system: SR leukemia
RPMI-8226 leukemia = test system: RPMI-8226 leukemia
OVCAR-8 ovarian = test system: OVCAR-8 ovarian
OVCAR-5 ovarian = test system: OVCAR-5 ovarian
SK-OV-3 ovarian = test system: SK-OV-3 ovarian
IGROV1 ovarian = test system: IGROV1 ovarian
OVCAR-3 ovarian = test system: OVCAR-3 ovarian
HS 578T breast = test system: HS 578T breast
NCI/ADR-RES ovarian = test system: NCI/ADR-RES ovarian
OVCAR-4 ovarian = test system: OVCAR-4 ovarian

Measured: growth

COc1cc([N+](=O)[O-])cc(OC)c1OC
inactive: SK-MEL-2 melanoma 114% | EKVX NSCLC 104% | SN12C renal 101% | UO-31 renal 86.5% | TK-10 renal 106% | ACHN renal 119% | CAKI-1 renal 89.5% | A498 renal 79.9% | CCRF-CEM leukemia 105% | MOLT-4 leukemia 103% | SR leukemia 102% | RPMI-8226 leukemia 96% | OVCAR-8 ovarian 109% | OVCAR-5 ovarian 129% | SK-OV-3 ovarian 118% | IGROV1 ovarian 100% | OVCAR-3 ovarian 108% | HS 578T breast 107% | NCI/ADR-RES ovarian 114%

Cc1cc(C#Cc2ccc(C(C)(C)C)cc2)ccc1-n1c(/C=C/c2c(Cl)cccc2Cl)nc2ccccc2c1=O
inactive: SK-MEL-2 melanoma 120% | EKVX NSCLC 89.9% | SN12C renal 104% | UO-31 renal 77.2% | TK-10 renal 99.1% | ACHN renal 96.2% | CAKI-1 renal 83.9% | A498 renal 104% | CCRF-CEM leukemia 95.9% | MOLT-4 leukemia 86.9% | SR leukemia 88.1% | RPMI-8226 leukemia 91.5% | OVCAR-8 ovarian 115% | OVCAR-5 ovarian 106% | OVCAR-4 ovarian 134% | SK-OV-3 ovarian 106% | IGROV1 ovarian 103% | OVCAR-3 ovarian 94.3% | NCI/ADR-RES ovarian 103%

C=CC(=O)N1CN(C(=O)C=C)CN(C(=O)C=C)C1
inactive: SK-MEL-2 melanoma 110% | EKVX NSCLC 108% | SN12C renal 95.2% | UO-31 renal 55.2% | ACHN renal 22.4% | A498 renal 106% | CCRF-CEM leukemia 10.1% | MOLT-4 leukemia 23.4% | SR leukemia 25.3% | RPMI-8226 leukemia 84.6% | OVCAR-8 ovarian 62.4% | OVCAR-5 ovarian 109% | SK-OV-3 ovarian 99% | IGROV1 ovarian 56.8% | HS 578T breast 71.8% | NCI/ADR-RES ovarian 70.8%
active: TK-10 renal -11.4% | CAKI-1 renal 3.54% | OVCAR-3 ovarian 4.76%

C/C(=N\NC(=O)CSc1nc2ccccc2c(=O)n1CCc1ccc(S(N)(=O)=O)cc1)c1ccc(Br)cc1
inactive: SK-MEL-2 melanoma 80.4% | EKVX NSCLC 88.2% | SN12C renal 92.2% | UO-31 renal 78.3% | TK-10 renal 106% | ACHN renal 93.6% | CAKI-1 renal 79.8% | A498 renal 97.5% | CCRF-CEM leukemia 76.7% | MOLT-4 leukemia 55.3% | SR leukemia 51.1% | RPMI-8226 leukemia 49.7% | OVCAR-5 ovarian 111% | OVCAR-4 ovarian 71.3% | SK-OV-3 ovarian 96.4% | IGROV1 ovarian 100% | OVCAR-3 ovarian 128% | HS 578T breast 90.8% | NCI/ADR-RES ovarian 79.1%

Nc1c(C(=O)Nc2ccccc2)sc2nc3c(cc12)C(=O)CCC3
inactive: SK-MEL-2 melanoma 38.7% | EKVX NSCLC 84.6% | SN12C renal 59.8% | UO-31 renal 71.1% | TK-10 renal 63.6% | ACHN renal 49.7% | CAKI-1 renal 54.7% | A498 renal 37.3% | CCRF-CEM leukemia 16.8% | MOLT-4 leukemia 43.4% | SR leukemia 21.9% | RPMI-8226 leukemia 30.2% | OVCAR-8 ovarian 39.9% | OVCAR-5 ovarian 59.9% | SK-OV-3 ovarian 19.7% | IGROV1 ovarian 36.4% | HS 578T breast 37.5%
active: OVCAR-3 ovarian -19.4% | NCI/ADR-RES ovarian -6.39%

CN(C)CC(=O)c1ccc2cc(Br)c3ccccc3c2c1
inactive: SK-MEL-2 melanoma 61.3% | EKVX NSCLC 89.7% | SN12C renal 72.6% | UO-31 renal 36% | TK-10 renal 72.7% | ACHN renal 59.7% | CAKI-1 renal 75.4% | A498 renal 42.2% | CCRF-CEM leukemia 71.3% | MOLT-4 leukemia 40.3% | SR leukemia 13.4% | RPMI-8226 leukemia 46.9% | OVCAR-5 ovarian 83.7% | OVCAR-4 ovarian 72.2% | SK-OV-3 ovarian 69.7% | IGROV1 ovarian 38.5% | OVCAR-3 ovarian 85.8% | HS 578T breast 55.4% | NCI/ADR-RES ovarian 72.8%

CCN(CC)c1ccc(/C=N/N=C(N)N)cc1
active: RPMI-8226 leukemia 3.74% | OVCAR-3 ovarian 4.63%
inactive: SK-MEL-2 melanoma 49.1% | EKVX NSCLC 76.5% | SN12C renal 67.3% | UO-31 renal 51.4% | TK-10 renal 63.4% | ACHN renal 43.6% | CAKI-1 renal 45.1% | A498 renal 43.9% | CCRF-CEM leukemia 36% | MOLT-4 leukemia 49.1% | SR leukemia 27.6% | OVCAR-8 ovarian 62.6% | OVCAR-5 ovarian 79.8% | SK-OV-3 ovarian 37.6% | IGROV1 ovarian 63.3% | HS 578T breast 55.3% | NCI/ADR-RES ovarian 93%

C[C@H](NC(=O)c1snnc1C1CC1)c1c(F)cccc1Cl
inactive: SK-MEL-2 melanoma 108% | EKVX NSCLC 115% | SN12C renal 104% | UO-31 renal 94% | TK-10 renal 129% | ACHN renal 92.1% | CAKI-1 renal 115% | A498 renal 96.4% | CCRF-CEM leukemia 110% | MOLT-4 leukemia 101% | SR leukemia 149% | RPMI-8226 leukemia 130% | OVCAR-8 ovarian 104% | OVCAR-5 ovarian 115% | OVCAR-4 ovarian 110% | IGROV1 ovarian 113% | OVCAR-3 ovarian 114% | NCI/ADR-RES ovarian 97.8%
